Experimental data as given in PubChem BioAssay AID1159506 (National Center for Advancing Translational Sciences (NCATS), 2015).
The full ranking holds about 59,000 sequences; the median of the read-out is about -0.00055, and the lowest 2% start at about -2. This excerpt belongs to a sample that is enriched for the lowest values.

experiment: Identification of proteins required for the processing of the EWS-FLI1 nascent transcript; conditions: TC32 Ewing sarcoma NR0B1-luc vs CMV-luc (EWS-FLI1 target promoter against control promoter), 48 h; screened at 20 nM (by protocol);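 also: robust z of luciferase light less the median z of siRNAs with the same seed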
Method in brief: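 Three siRNAs per gene, each in a separate well at 20 nM, were transfected into TC32 cells bearing either reporter construct. Luminescence was measured two days on, and per-gene comparison relied on seed-corrected Z values.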

Row | Sequence | seed-corrected z-score
1 | UUUAAGGGUAUUACGAGUG against GGPS1 | 0.153
2 | UGGAUAGCGGUCCUCAUCC against IL17C | 1
3 | UCAAGGACCAGGCCGUUUU against ALG1L3P | 1.09
4 | UCGCUAUCCAUAUCAGAGG against GOLGA4 | 1.24
5 | UACUGACUCCUUGUAUGCC against CSTF2T | 0.0375
6 | AUGCGGUUCAGGAACUUGG against SBNO2 | -2.46
7 | UAUUCUACCUCGUACCUCC against TBC1D22B | -0.239
8 | UUAGUAGUGACAUUUCGGG against MRE11A | -0.0144
9 | UGAUGUAAAAUCAAAGGUU against KRT6C | 0.491
10 | GUUGGUAACAGGGUCAUUU against RXRG | -0.41
11 | GACGGCAUCAAUCAGGUCC against PYCR1 | 0.0435
12 | UCCCGGUCUGCAUUCUUCC against PHKA1P1 | -0.749
13 | UGAGUGUAGAGCAGCCACU against NEU2 | -2.8
14 | UUCGUGUAGGGUGUGUAGC against OSGIN1 | 0.000927
15 | UUUGGGUAGAGGCCGAAUG against DNAJC13 | -2.18
16 | UUAUCUGUGAGAGCAAUUA against LOC728752 | -1.23
17 | UUGAAUAGGAAGAGUAUCC against OMA1 | 1.31
18 | UAUGUCUUUCAGACUGACC against RPTN | -1
19 | UGAACAUCCAGUUCUUCCC against CHERP | -1.4
20 | AAAAUAUAGAUAUCUAUGC against GADD45B | 1.35
21 | UGAUUGCAGAUGAUGAUCC against VHLL | -0.39
22 | UUUGAGGAAAGGAACUGCC against FAM228A | 0.28

Row | Sequence | seed-corrected z-score
23 | UCAAUGAGAGUGCACAUCC against COPA | -3.73
24 | UCAAAGUCGAUUUCAAUCU against BRD4 | -2.4
25 | UCACUGUCAAUCAUGCGCU against CACNG1 | -1.04
26 | AUAGGAGUAAGAAUUUUUG against NUDT10 | -0.635
27 | UUCUCGAUUAAGAAGUUUC against C18orf21 | 0.33
28 | UCUGGAUCUAUUAAGCUGC against LRRFIP2 | -2.34
29 | UUACGCAUAAUUUCCGUCA against VAMP5 | -0.171
30 | UAGUUGUCCUGGUCGGAGC against LY6E | -2.61
31 | AAUGGAACAACAGCGGUCC against ZNF217 | -0.315
32 | UUCUCCUUCACAUACCGGC against CLK3 | 0.176
33 | UGCCGAACCACUUCCAGAG against TNRC18P2 | -1.02
34 | UCCGAUACCGACAAUAACC against ADAM7 | 0.224
35 | UUCGAUGAACUUCUUUUGC against BROX | 1.04
36 | UAGGGAACUCGUAUCUAGC against RNF213 | 0.191
37 | AACGGAAAUGCUGACAUCG against EPRS | -0.386
38 | UUCAUUUGCUCGAUGGUUG against MAPK1 | 1.09
39 | UACUUCUAUGUAGAGGUCC against AKIP1 | -0.138
40 | AGUAGAUACAGCUUCUUUC against CCDC50 | -0.915
41 | UAUGCUAAGGUAGCAGUUG against RNF133 | 0.16
42 | UCACCUUGAAGCUAUAACC against ERCC3 | 0.757
43 | UUUGGAAUCCUUUACUUGG against GLE1 | 0.251
44 | UUACGAAUGACAUCCUUUG against CKAP5 | -2.84

Row | Sequence | seed-corrected z-score
45 | UAUCGCUCCUGACUAUUGC against PPP1R10 | -0.157
46 | UGUUGUAGCAGAAUGAGGA against ARC | -3.81
47 | AAUGUUAACGAUGAAGAAG against ADRB2 | 0.292
48 | UAUGUCGUCUUGGAGAUCG against SNRNP27 | -0.0915
49 | UAUCUUGAUCUGCCUCUCC against HOXB6 | 0.291
50 | UAGCAGAUGAGAGACUAUG against MRPS24 | -0.269
51 | UCUGUGAGGAAUGCUGUCC against RFT1 | -2.48
52 | AUUCGAAGUAGUUGUAGCC against FRY | 0.623
53 | UCCACGAAUAGCAAUAUGC against KIDINS220 | -1.19
54 | UGAAACACCAUUAAAACGG against TDG | 0.355
55 | UCAGUGUUGGACUCCAUGC against NR2E3 | 0.652
56 | AAAGUUUUCCCUUAUGAUG against MYADML2 | 0.381
57 | UUUAUUAUGAUCUUCCGAG against PIP | 0.162
58 | UGAUUGUUGACUGACGAUG against DMXL1 | 1.23
59 | UUAUGUAUCAUACAAAAGU against YPEL4 | 1.55
60 | UUCCUUGAUAGGUAUGUAU against LOC388813 | -0.0267
61 | AUACUUGCAGGUGUCAUUG against CD300A | -0.484
62 | UUCAGCAUCACGAACAUCC against SRSF10 | -1.61
63 | UUCCGGUACAAGAUAUUCC against QRSL1 | 0.059
64 | UACUCGUACACUUCCAUGC against THBS3 | 1.22
65 | UUAUUAGAGAGAAAAGCAC against PRAC1 | 0.7
66 | AUUGUAUCCUGCUGAGUCC against FOXJ2 | -0.984

Row | Sequence | seed-corrected z-score
67 | UGAGUUUCUCGCACGUCUC against WNT4 | -2.44
68 | AAAUGAUUUAUAUCCCUGG against ABCC6P1 | -14.5
69 | UCUCGUUAGUGAUUAAGUC against SULF1 | -0.403
70 | UAUUCUUAUCUGUAAUCCC against LOC646736 | -0.205
71 | UUUGGGUCCUCGAUCACCC against COL8A1 | -1.06
72 | UCUUGGAGUUCCGUCUUUG against FGF20 | -0.184
73 | UUCGUUAGGUUUCCUUUCG against HIVEP2 | -0.393
74 | UGCUUCAACAAAUCGGGCC against C7orf57 | -2.05
75 | UGUUGAUAAGUUACCAUCC against GPCPD1 | 0.968
76 | UAGUCGUCAAGCACUUGGU against SFTPB | -0.3
77 | AACGAAAUAAAAGCUGUCC against CFAP69 | -0.411
78 | UCAAUGAUCUCGAUGAUGA against PLEC | -0.0712
79 | UUUGGAGACAACAAGGUCG against SYN3 | -0.442
80 | UUCUGAUGUAUGUUGAGCC against ZNF350 | -4.18
81 | UAUGAUACACUGGUAGGGU against ZNF684 | -2.38
82 | UAGGGUACAUCGUAGGGAG against MYO15A | -0.369
83 | UCUGCGUACUCAUCCAUCC against GALNT10 | 0.408
84 | AUAGGGCACAUCUUGUAGG against CSDC2 | 0.0846
85 | AACUUGAGGAGGGUAAGUG against SERPINF2 | -2.44
86 | UAACUUAUCUAAACUACUC against SPAG9 | -0.547
87 | UAAAUCUGCUUAUCUCUUC against TFAM | -0.445
88 | UUGGUUAUCCUCUAUACCC against MTERF3 | 0.193

Row | Sequence | seed-corrected z-score
89 | UUACAUAUCACGUACAUCC against SENP8 | 0.448
90 | UAUCAGACAAUUCAUCCGG against LONRF2 | -0.662
91 | UUCAGCAUUUGAUUCAAUC against HTRA4 | -0.127
92 | UCGUUGUAUACUUUGGUGC against PRKAR2B | -0.139
93 | UUAGAUACUCUGCAGGAUG against EPHA5 | 0.46
94 | UGACUGGAUAUAUCCACUG against RAB20 | 0.37
95 | UCCUCUUCGAAUGUUGUCG against TSPAN15 | -0.886
96 | ACAGUACAUAGUAGGGUGG against PRR34 | -2.82
97 | UUGAAUUUAAGAGAAAGGA against NPR3 | 0.283
98 | UAAUGUCCCAAUCGUAUUG against UXS1 | 0.872
99 | UAGUUCAUAAUCCAAGUCC against COL6A3 | 0.0612
100 | UCCCAUACCAUCCACAGUG against SGCZ | 0.248
101 | UGAAGUUCAGGUUCGUAAC against TBPL1 | -2.64
102 | ACUAGAACAAUCUGCAUCC against ZBTB1 | 0.122
103 | AAACUGGUAAUAUGAAUUC against IQSEC2 | 1.31
104 | AUUCUGUUCAAACAUCUGG against EXOC3 | -2.38
105 | GAACGACUCAGAUCCCGGA against HCRT | -12.7
106 | UUCCGGGCAGCAAUAAUGG against PGM5 | -0.0662
107 | AGGGUAUUUACCUUCUUGC against LOC729696 | -2.56
108 | UUCGAUACCAGCCGGUAGC against F8A2 | -12.9
109 | UACGUGAGCUGUGAUGAGC against IRF4 | -0.522
110 | UAAAGUACAGCUCGGUUUG against OOSP2 | 0.436

Row | Sequence | seed-corrected z-score
111 | AUAGUGUCGAUAAAAACCU against CHRNA1 | 0.527
112 | UACGAUUCUUGAGUGGAAG against BACH1 | 0.239
113 | UCUAGGAGCAGCGCAACUG against ANKRD29 | -0.882
114 | UUCUUUUCCAGGUACGUGA against CCDC105 | -0.394
115 | UUCAGUUGUGAUAAGUUGC against TLR6 | -0.0452
116 | AAUGAGUAAAAAGUGAAUU against HTN1 | -0.556
117 | UGGUUGUACGCGAUGUCCG against FZD1 | -3.54
118 | AGACCAUCCCACGAAAUGC against PEBP1 | -1.22
119 | UCGAUAGUCAUCAAAGAUC against VWC2L | -2.99
120 | UGUCCAUAAACAGUAAAGG against ZNF30 | -2.51
121 | UUCACGAGUAGAGAUGUGG against ULK4 | -0.0896
122 | UGUGGUUGAAGAGGCUUGU against TMEM39B | -2.3
123 | UUGAGUAUUCCGCUCGGGC against EDAR | -0.0352
124 | AAUUGUCCAACAUCAACGA against METTL2A | -1.52
125 | UCGCUGACUCCAGAUAUGC against AP1G2 | -0.0794
126 | UUUCGAGUUUCAAUGCUCC against SEC31A | 0.675
127 | UUGAUUCGCAACCAUAGCC against BTBD7 | -2.52
128 | UCAUGGGACGGCAUAACUG against SPDYE3 | -0.601
129 | UCAGGUGCAAUCUGACUCU against PPP1R1C | -2.4
130 | UUUGUGGUUAUUCUUUUAU against CDC42EP2 | -0.0752
131 | UAACCGUUCCCGCAAACAC against TFAP2E | -0.2
132 | UCGUGGUUCUCAAUUUUGC against PKLR | -0.494
